# The campaign covered roughly 110,000 compounds. About 80 (0.07%) were called active. What follows is part of a selection rich in actives, with near analogues and random picks from the rest. Unmarked numbers belong to inactive results.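 The calls were made as follows: active = inhibition above the mean of the plate negative controls plus 5 SD (cut at about 13% in these data); inactive = the rest.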
# Test: blockers of IgG-bead uptake by macrophages – imaging, J774A.1 cells, IgG beads, primary screen (AID 1029);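 also: phagocytic index as fraction of beads internalized from green versus red external bead signal; plate controls were DMSO negative control for no effect and cytochalasin-D positive control for full effect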
# Settings: J774A.1 macrophage IgG-bead phagocytosis, at 5 µM, active compounds read high
row,SMILES,inhibition
1,Cc1nn(Cc2ccc(Cl)cc2)c(Cl)c1/C=N/NC(=O)c1cccnc1,-2.24%
2,COc1ccccc1OCc1ccc(C(=O)N2CCN(C)CC2)o1,0.11%
3,O=[N+]([O-])c1ccc(NCCCO)c(C(F)(F)F)c1,-3.18%
4,CC1CN(S(=O)(=O)c2ccc(C(=O)Nc3sccc3C(N)=O)cc2)CC(C)O1 (stereo unspecified),-5.22%
5,COc1ccc(OCC(=O)Nc2cc(C)c(Cl)cc2OC)c([N+](=O)[O-])c1,-2.85%
6,O=C(NNC(=S)NCc1ccccc1)c1ccc(OC(F)F)cc1,-3.86%
7,CCCCOc1ccc(C(=O)N/C(=C/C=C/c2ccccc2)C(=O)N2CCOCC2)cc1,-6.1%
8,CC(=O)c1c(C)n([O-])c2ccccc2[n+]1=O,79.2% (active)
9,Cc1ccc(C)c(OCC(=O)N2CCN(C(=O)c3ccco3)CC2)c1,-4.31%
10,CCCCC(=O)Nc1ccc(C(=O)Nc2cc(C(F)(F)F)ccc2Cl)cc1,-2.66%
11,N=c1n(CCc2ccccc2)c2ccccc2n1Cc1ccccc1F,-1.86%
12,COc1ccc(-c2csc3ncnc(Oc4ccc5c(C)cc(=O)oc5c4)c23)cc1,-2.34%
13,NC(=O)Nc1ccccc1C(=O)NCCc1ccccc1,2.64%
14,CO/N=C(\N)c1ccc([N+](=O)[O-])cc1,-3.92%
15,COc1ccc2c(CC(=O)OCC(=O)Nc3ccccc3[N+](=O)[O-])coc2c1,-0.7%
16,CCOC(=O)/C(=N\Nc1cc(Cl)ccc1Cl)N1CCN(C)CC1,-4.83%
17,CCc1c(C)nc(N2CCN(Cc3ccccc3)CC2)[nH]c1=O,-1.2%
18,C=CCn1c(SCc2ccc(Cl)c(Cl)c2)nnc1C(CO)NC(=O)c1ccc(OC)cc1 (stereo unspecified),-2.58%
19,Cc1ccc(N=C2NC(=O)c3cccc([N+](=O)[O-])c32)cc1,-5.47%
20,CC(=O)c1ccc(NC(=S)NC(=O)CC(C)C)cc1,-4.19%
21,O=C(/C=C\c1ccc2c(c1)OCO2)NC1(C(=O)Nc2ccc3c(c2)OCCO3)CCCCC1,-2.27%
22,CCCCOc1ccc(NC(=O)[C@@H]2CCCN2C(=O)C2CCN(S(=O)(=O)c3ccc(C)cc3)CC2)cc1,-3.36%
23,O=C(NNC(=O)c1cc2c(s1)CCCC2)c1ccccc1,-4.32%

row,SMILES,inhibition
1,CN(c1nc2ccccc2n2c(-c3ccco3)nnc12)S(=O)(=O)c1ccccc1,14.8% [artifact] (active)
2,COc1cc(C2C(N3C(=O)c4ccccc4C3=O)C(=O)N2c2ccc(C)c(C)c2)cc(OC)c1OC (stereo unspecified),-9.54%
3,Cc1cc(Cl)ccc1OCCCC(=O)NCc1ccncc1,1.98%
4,O=C1OC(OC(=O)c2ccccc2Br)C(N2CCOCC2)=C1Cl (stereo unspecified),-11.1%
5,O=C(c1cccs1)n1nc(NCc2ccccc2)nc1NCc1ccccc1,-7.68%
6,O=C(N/N=C/c1coc2ccccc2c1=O)c1cc2ccccc2o1,-4.52%
7,Cc1cccc(C)c1NC(=O)CSc1ccc([N+](=O)[O-])cn1,-2.92%
8,Cc1cc(F)ccc1S(=O)(=O)Nc1ncnc2scc(-c3ccc(F)cc3)c12,0.71%
9,Cc1ccc2c(c1)C1CN(C)CCC1N2C(=O)c1ccccc1NS(=O)(=O)c1ccc(F)cc1C (stereo unspecified),-3.92%
10,N=C1C(=O)OCC1c1ccccc1NC(=O)CN1CCCCC1 (stereo unspecified),-1.24%
11,CC(=O)Nc1ccc(S(=O)(=O)NC2(C(F)(F)F)C(=O)Nc3c2c(=O)[nH]c(=O)n3Cc2ccccc2)cc1 (stereo unspecified),-1.92%
12,Cc1ccc(C(=O)Oc2coc(CSc3nnc(NC(=O)c4cccs4)s3)cc2=O)cc1C,-0.5%
13,O=C(CN1C(=O)/C(=C\c2ccccc2F)SC1=S)Nc1nc2ccccc2s1,-11.3%
14,CCCCCC(=O)Nc1ccc(S(=O)(=O)Nc2ccc(Cl)nn2)cc1,-11.6%
15,O=C(/C=C\c1cn(-c2ccccc2)nc1-c1cccs1)N1CCOCC1,-5.61%
16,CNC(=S)N/N=C/c1ccc(OCc2ccccc2)c(Br)c1,-0.67%
17,Cc1nc2ccccc2nc(C)c1=NOCc1ccc(Cl)cc1Cl,-8.1%
18,CC(CC(=O)N1CCN(c2ccccc2)CC1)c1ccccc1 (stereo unspecified),-3.13%
19,CC(C)(C)C(=O)NC(NC(=S)Nc1ccc(S(N)(=O)=O)cc1)C(Cl)(Cl)Cl (stereo unspecified),-10.5%
20,O=C(N/N=C/c1ccc2c(c1)OCO2)c1ccc(Cn2cc([N+](=O)[O-])cn2)o1,-3.46%
21,CCCCCNC(=O)c1cccnc1SCC(=O)Nc1ccccc1OC,-7.81%
22,CCCn1c(=O)c2c(C(F)(F)F)cc(-c3cccs3)nc2n(CCC)c1=O,1.31%
23,COC(=O)/C(=C1\Oc2ccc(C(C)(C)C)cc2S1)C(F)(F)F,7.86%

row,SMILES,inhibition
1,COCC(=O)Nc1cc(C(=O)OC)cc(C(=O)OC)c1,-2.4%
2,COCCNC(=S)N/N=C/c1c(C)[nH]c2ccccc12,-8.64%
3,O=C(Nc1ccccc1Cc1ccccc1)c1ccc2c(c1)SC1=NS(=O)(=O)CCN12,-3.83%
4,CCNS(=O)(=O)c1ccc(NC(=O)c2cncc(Br)c2)cc1,-7.43%
5,CCC1CCCCN1C(=S)Nc1ccc(C(C)=O)cc1 (stereo unspecified),-9.4%
6,Cc1ccc(NC(=O)COC(=O)CCc2nc3ccccc3n2-c2ccccc2)c(C)c1,-9.97%
7,COc1cc(NC(=O)Nc2ccc(C)cc2)cc([N+](=O)[O-])c1,-5.65%
8,COc1cc2c(cc1OC)C(Nc1ccc(S(N)(=O)=O)cc1)=NC(C)(C)C2,-2.77%
9,Cc1ccc(-n2[nH]c(C)c(/C=N/NC(=O)c3cccc([N+](=O)[O-])c3)c2=O)cc1C,-4.72%
10,Cn1cc(C(=O)NCc2ccccc2F)cn1,1.49%
11,Cc1nc(-c2ccccc2)cn2c1nc1ccccc12,-5.21%
12,CCCNC(=O)NC(=O)COC(=O)CC(NC(N)=O)c1ccc(Cl)cc1 (stereo unspecified),-1.97%
13,COc1ccc(C(=O)COC(=O)c2ccc3ccccc3n2)cc1,-5.54%
14,Cc1c(Cl)c([N+](=O)[O-])nn1CCCC(=O)Nc1cc(Cl)ccc1Cl,-3.17%
15,O=C(/C=C/c1cccc([N+](=O)[O-])c1)NCCSCc1ccco1,6.74%
16,COc1ccc(N2C(=O)C(O)C2c2ccc(C)cc2)cc1 (stereo unspecified),-1.93%
17,c1coc(-c2nc3nc4ccccc4n3nc2-c2ccco2)c1,-0.8%
18,O=C1NC(c2ccccc2)CCC1(Cl)Cl (stereo unspecified),2.89%
19,CC(=O)c1c(N2CCN(c3ccc(F)cc3)CC2)nc(=S)n(-c2ccccc2)c1C,-2.05%
20,NS(=O)(=O)c1ccc(N=Cc2ccc(Br)s2)cc1,-3.71%
21,C/C(=N\NC(=O)c1ccc(CSc2nc(C)cc(C)n2)cc1)C1CCCCC1,-4.86%
22,CCCCN(CC)C(=O)c1ccc2c(c1)OCO2,1.32%
23,CC(=O)Nc1cccc(/C(C)=N/NC(=O)c2c(-c3ccccc3Cl)noc2C)c1,-2.62%

row,SMILES,inhibition
1,Cc1cc(NCc2ccco2)n2c(nc3ccccc32)c1C#N,-1.3%
2,COc1ccc(C)cc1NC(=O)C(OC(=O)c1cccc(S(=O)(=O)N(C)c2ccccc2)c1)c1ccccc1 (stereo unspecified),-5.86%
3,COC(C(=O)Nc1ccc(C(C)=O)cc1)c1ccccc1 (stereo unspecified),-7.11%
4,CCS(=O)(=O)N1Cc2ccccc2CC1C(=O)Nc1nc2ccc(F)cc2s1 (stereo unspecified),7.2%
5,CC1=C(C)CC(C(=O)NNC(=O)c2csc3c2CCC(C(C)(C)C)C3)C(C(=O)O)C1 (stereo unspecified),-3.56%
6,COCCCNC(=S)NC(=O)c1ccccc1,-6.86%
7,Cc1ccc(C(=O)/C=C/Nc2ccc(S(=O)(=O)Nc3onc(C)c3C)cc2)cc1,4.08%
8,Cc1ccc(C2=NN(C(=O)CSc3nc(N)cc(N)n3)C(c3ccco3)C2)cc1 (stereo unspecified),-1.98%
9,Cc1ccc(C(=O)NC(C)c2ccccc2)cc1Br (stereo unspecified),-1.23%
10,Cc1scc(C(=O)NNC(=S)NCc2ccccc2)c1C,-4.2%
11,COC(=O)c1c(NC(=O)CN2CCN(S(=O)(=O)c3ccccc3[N+](=O)[O-])CC2)sc2c1CCC(C)C2 (stereo unspecified),-4.89%
12,CCc1ccc(C2N3CC4([N+](=O)[O-])CN2CC([N+](=O)[O-])(C3)C4(C)C)cc1 (stereo unspecified),-13.9%
13,COc1cccc(NC(=S)NCc2ccco2)c1,-4.01%
14,Cc1ccc(CC(=O)Nc2ccc(OC(F)F)c(Cl)c2)cc1C,-0.42%
15,Cc1cccc(-c2nc3ccccc3c(=O)n2NC(=O)Cc2ccc(Cl)cc2)c1,-9.34%
16,Cc1ccc(CN2C(=O)N/C(=C/c3cc(C)n(-c4ccccn4)c3C)C2=O)cc1,-12.6%
17,Cc1cc(/C=C2\SC(=Nc3ccc(N4CCOCC4)cc3)N(C)C2=O)c(C)n1-c1cccnc1,-0.72%
18,O=c1cc(CSc2ccccn2)nc(N2CCN(c3ccccc3)CC2)[nH]1,-1.3%
19,CC(C)C(C)(C#N)NC(=O)CSc1nc2scc(-c3ccccc3)c2c(=O)[nH]1 (stereo unspecified),-2.01%
20,CCN(CC)CCNCc1ccc(OCc2ccc(Cl)nc2)c(OC)c1,-2.95%
21,COC(=O)c1sc(N)c(C(=O)OC)c1COC(=O)CNS(=O)(=O)c1ccc(C)cc1,-11.5%
22,CCN(CC)S(=O)(=O)c1cc([N+](=O)[O-])ccc1N=Nc1c(O)n(C)c2ccccc12,-7.04%

# — PubChem BioAssay AID1029 (Sanford-Burnham Center for Chemical Genomics, 2008)
